Test results taken from PubChem BioAssay (NCATS).
Where “and” joins values, the source holds several entries; their conditions need not be identical. Equal entries are not always repeated. Results filed as inconclusive are left out. Where a call stands in place of a potency, no number is given. Calls of active or inactive are those of the source. Unless noted, calls come from the whole dose curve; as a rule, active = well fitted curve in the direction sought with a large enough effect; inconclusive = small, poorly fitted or top-dose-only effect, or another doubt; inactive = no such curve, though single readings can be large; an effect the other way counts as inactive or inconclusive.

Legend:
[1] = molecular target: Cytochrome P450 2C9 (Homo sapiens) (UniProt P11712); assay: Cytochrome P450 family 2 subfamily C member 9 (CYP2C9) small molecule antagonists: luciferase biochemical (cell-free) qHTS assay (AID 1645842; active = well fitted curve in the direction sought with a large enough effect in the repeat runs; an effect the other way counts as inactive or inconclusive; note: nearly all actives have a fitted effect of over 55% in size; note: potency is the fitted concentration of half-maximal effect)
Method in brief: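 P450-Glo CYP2C9 system: proluciferin substrate with enzyme in mix containing 0.4% BSA, 10 min at room temperature, then NADPH regeneration solution added and incubated 1 h at 37C. Detection reagent stopped reaction; luminescence read after 20 min as RLU.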

Papain (Carica papaya) = Papain (Carica papaya) (UniProt P00784); assay: Primary qHTS assay for inhibitors of the protease papain (AID 1645873);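 note: papain turnover of Z-FR-AMC read as the AMC fluorescence gain over 10 min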; note: potency is the fitted concentration of half-maximal effect
[2] = Primary qHTS for inhibitors of nuclear receptor binding SET domain protein 2 (NSD2) in an isogenic RCH-ACV NSD2 p.E1099K mutant (9B) (AID 1645876); note: nearly all actives have a fitted effect of over 70% in size; note: potency is the fitted concentration of half-maximal effect
[3] = Primary qHTS for inhibitors of nuclear receptor binding SET domain protein 2 (NSD2) in an RCH-ACV wild type WT cells (2C) (AID 1645877); note: nearly all actives have a fitted effect of over 70% in size; note: potency is the fitted concentration of half-maximal effect
[4] = molecular target: Rap guanine nucleotide exchange factor 3 (Homo sapiens) (UniProt O95398); assay: Confirmatory qHTS for antagonist of cAMP-regulated guanine nucleotide exchange factor 3 (EPAC1) (AID 1645880); note: nearly all actives have a fitted effect of over 55% in size
Method in brief: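 Released BODIPY-GDP fluoresces less than Rap1-bound BODIPY-GDP; the signal is followed at 480/540 nm at 5-min intervals over 30 min, after 5 min at room temperature. Reactions contain 100 nM EPAC1, 250 nM RAP1B-BODIPY-GDP and 50 uM GDP; results are normalized to ATA and DMSO.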

[5] = molecular target: Rap guanine nucleotide exchange factor 4 (Homo sapiens) (UniProt Q8WZA2); assay: Confirmatory qHTS for agonist of cAMP-regulated guanine nucleotide exchange factor 4 (EPAC2) (AID 1645884);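 note: nucleotide exchange releases bodipy-GDP from Rap1 and this lowers its fluorescence; nearly all actives have a fitted effect of over 65% in size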
[6] = molecular target: Rap guanine nucleotide exchange factor 4 (Homo sapiens) (UniProt Q8WZA2); assay: Confirmatory qHTS for antagonist of cAMP-regulated guanine nucleotide exchange factor 4 (EPAC2) (AID 1645885); note: nearly all actives have a fitted effect of over 25% in size
[7] = molecular target: Rap guanine nucleotide exchange factor 3 (Homo sapiens) (UniProt O95398); assay: Confirmatory qHTS for agonist of cAMP-regulated guanine nucleotide exchange factor 3 (EPAC1) (AID 1645881);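 note: EPAC1 catalysed release of BODIPY-GDP from Rap1B seen as fluorescence loss; nearly all actives have a fitted effect of over 75% in size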

Rap guanine nucleotide exchange factor 4 (Homo sapiens), sequence (Q8WZA2 whole entry, looked up): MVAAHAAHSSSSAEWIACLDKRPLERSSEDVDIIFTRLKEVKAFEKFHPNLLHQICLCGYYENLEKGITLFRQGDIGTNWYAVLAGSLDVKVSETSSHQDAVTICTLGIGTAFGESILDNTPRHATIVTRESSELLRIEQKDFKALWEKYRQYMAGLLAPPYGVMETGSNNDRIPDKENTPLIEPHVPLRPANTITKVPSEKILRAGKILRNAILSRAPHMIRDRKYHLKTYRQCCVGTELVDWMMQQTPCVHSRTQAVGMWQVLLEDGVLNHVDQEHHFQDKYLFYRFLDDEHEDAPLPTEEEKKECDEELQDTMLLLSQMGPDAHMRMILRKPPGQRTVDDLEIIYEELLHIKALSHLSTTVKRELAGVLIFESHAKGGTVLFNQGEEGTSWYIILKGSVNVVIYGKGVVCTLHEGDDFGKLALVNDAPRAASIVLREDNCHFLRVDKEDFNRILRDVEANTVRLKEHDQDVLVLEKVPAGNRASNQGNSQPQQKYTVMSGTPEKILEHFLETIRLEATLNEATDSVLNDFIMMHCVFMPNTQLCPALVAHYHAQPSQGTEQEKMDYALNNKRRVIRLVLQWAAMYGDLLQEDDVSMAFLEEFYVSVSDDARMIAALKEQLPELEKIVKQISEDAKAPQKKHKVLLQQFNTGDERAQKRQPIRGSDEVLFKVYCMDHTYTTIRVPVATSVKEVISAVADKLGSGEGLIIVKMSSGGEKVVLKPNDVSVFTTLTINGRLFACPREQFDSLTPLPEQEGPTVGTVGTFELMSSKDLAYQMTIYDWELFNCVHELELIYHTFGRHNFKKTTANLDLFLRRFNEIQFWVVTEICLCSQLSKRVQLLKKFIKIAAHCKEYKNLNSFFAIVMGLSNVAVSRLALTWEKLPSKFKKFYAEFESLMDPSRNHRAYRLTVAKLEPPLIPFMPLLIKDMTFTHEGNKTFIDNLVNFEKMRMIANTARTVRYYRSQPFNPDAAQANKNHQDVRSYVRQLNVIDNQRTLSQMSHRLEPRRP
Rap guanine nucleotide exchange factor 3 (Homo sapiens), sequence (O95398 whole entry, looked up): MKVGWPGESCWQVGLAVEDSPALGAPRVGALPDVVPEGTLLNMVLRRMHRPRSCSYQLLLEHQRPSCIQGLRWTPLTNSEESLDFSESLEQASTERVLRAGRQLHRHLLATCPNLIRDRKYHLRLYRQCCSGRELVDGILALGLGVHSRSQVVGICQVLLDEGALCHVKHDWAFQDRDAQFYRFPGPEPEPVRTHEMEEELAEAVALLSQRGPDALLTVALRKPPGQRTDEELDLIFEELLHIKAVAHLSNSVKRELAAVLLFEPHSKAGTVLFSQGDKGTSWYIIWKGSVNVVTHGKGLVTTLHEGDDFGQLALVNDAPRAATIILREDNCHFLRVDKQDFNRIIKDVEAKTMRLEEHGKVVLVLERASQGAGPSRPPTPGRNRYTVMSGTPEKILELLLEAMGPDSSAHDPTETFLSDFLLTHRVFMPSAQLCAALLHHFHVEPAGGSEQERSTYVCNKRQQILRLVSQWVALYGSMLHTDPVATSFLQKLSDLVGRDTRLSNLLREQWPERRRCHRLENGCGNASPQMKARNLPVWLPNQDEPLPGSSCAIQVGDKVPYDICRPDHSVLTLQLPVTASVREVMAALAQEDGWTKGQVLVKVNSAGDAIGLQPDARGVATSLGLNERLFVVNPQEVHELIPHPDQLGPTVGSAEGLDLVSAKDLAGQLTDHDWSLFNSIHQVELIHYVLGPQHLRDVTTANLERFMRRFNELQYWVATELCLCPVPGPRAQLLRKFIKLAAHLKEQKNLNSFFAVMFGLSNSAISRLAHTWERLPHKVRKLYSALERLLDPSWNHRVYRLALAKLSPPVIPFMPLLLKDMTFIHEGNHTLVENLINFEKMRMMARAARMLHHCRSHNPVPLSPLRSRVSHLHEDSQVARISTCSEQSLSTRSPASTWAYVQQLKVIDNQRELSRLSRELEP
Papain (Carica papaya), sequence (P00784 whole entry, looked up, the tested form may be a part): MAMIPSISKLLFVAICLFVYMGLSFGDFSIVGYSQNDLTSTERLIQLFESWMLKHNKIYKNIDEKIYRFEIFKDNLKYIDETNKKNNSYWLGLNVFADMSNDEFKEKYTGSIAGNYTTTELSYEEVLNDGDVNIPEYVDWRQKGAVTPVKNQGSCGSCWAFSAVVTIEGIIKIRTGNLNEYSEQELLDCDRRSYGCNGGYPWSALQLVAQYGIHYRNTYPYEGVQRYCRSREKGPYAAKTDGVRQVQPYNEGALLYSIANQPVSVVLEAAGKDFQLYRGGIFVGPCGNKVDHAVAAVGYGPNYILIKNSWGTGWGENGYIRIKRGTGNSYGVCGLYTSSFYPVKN
Cytochrome P450 2C9 (Homo sapiens), sequence (P11712 whole entry, looked up): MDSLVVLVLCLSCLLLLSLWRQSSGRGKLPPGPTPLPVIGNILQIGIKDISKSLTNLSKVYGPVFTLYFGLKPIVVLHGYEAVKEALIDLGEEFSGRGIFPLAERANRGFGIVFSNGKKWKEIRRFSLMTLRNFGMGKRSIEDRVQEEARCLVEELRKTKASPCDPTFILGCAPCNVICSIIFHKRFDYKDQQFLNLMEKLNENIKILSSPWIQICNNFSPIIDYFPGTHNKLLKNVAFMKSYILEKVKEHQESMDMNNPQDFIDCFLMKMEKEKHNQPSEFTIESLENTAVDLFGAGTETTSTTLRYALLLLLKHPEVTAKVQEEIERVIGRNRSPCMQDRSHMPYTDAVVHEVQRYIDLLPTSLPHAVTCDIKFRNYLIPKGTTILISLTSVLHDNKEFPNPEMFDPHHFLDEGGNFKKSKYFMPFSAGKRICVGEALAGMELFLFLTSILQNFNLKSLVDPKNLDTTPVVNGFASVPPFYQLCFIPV

Compound	Potency [1]	Potency (Papain (Carica papaya))	Potency [2]	Potency [3]	outcome [4]	Potency [5]	Potency [6]	Potency [7]
CN1CCC(=C2c3ccccc3C=Cc3ccccc32)CC1	inactive	inactive	23.5 µM (active)	18.6 µM (active)	–	–	–	–
C[C@](N)(Cc1ccc(O)c(O)c1)C(=O)O	inactive	inactive	inactive	inactive	–	–	–	–
CN(C)CCCN1c2ccccc2CCc2ccc(Cl)cc21	inactive	inactive	–	16.8 µM (active) and 18.6 µM (active)	–	–	–	–
O=c1c(-c2ccc(O)cc2)coc2cc(O)cc(O)c12	inactive	inactive	11.9 µM (active) and 13.5 µM (active)	11.9 µM (active) and 10.8 µM (active)	–	–	–	–
CS(=O)(=O)Nc1ccc([N+](=O)[O-])cc1Oc1ccccc1	13.8 µM (active)	inactive	inactive	inactive	–	–	–	–
CC1COc2c(N3CCN(C)CC3)c(F)cc3c(=O)c(C(=O)O)cn1c23 (stereo unspecified)	inactive	–	inactive	inactive	–	–	–	–
CC[C@@]1(O)C(=O)OCc2c1cc1n(c2=O)Cc2cc3c(CN(C)C)c(O)ccc3nc2-1	inactive	28.2 µM (active)	16.8 nM (active) and 57.8 nM (active)	10.6 nM (active) and 23 nM (active)	inactive	inactive	inactive	–
Cn1c(=O)c2c(ncn2C)n(C)c1=O	inactive	inactive	inactive	inactive	–	–	–	–
COC(=O)Nc1nc2ccc(C(=O)c3cccs3)cc2[nH]1	inactive	inactive	13.3 nM (active) and 93.4 nM (active)	9.4 nM (active) and 66.1 nM (active)	inactive	inactive	inactive	inactive
